# Source: PubChem BioAssay AID588405 (Sanford-Burnham Center for Chemical Genomics, 2011)
# In all, about 360,000 compounds went through this assay and about 6,200 (1.7%) were called active. This excerpt belongs to a sample that is enriched for actives. Values without a mark were called inactive.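 Rule for the calls: active = inhibition of at least 50% at 20 µM; inactive = the rest.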
# Assay: Peg3 promoter-driven luciferase inhibitors, primary screen, cell-based, HeLa, luciferase luminescence (AID 588405)
# Details: HeLa PEG-Prom luciferase reporter, overnight, at 20 µM, stronger effect = higher value
row,SMILES,inhibition
1,O=[N+]([O-])c1ccc(CN2CC(N3CCC(c4ccccc4)CC3)CS2(=O)=O)cc1 (centres undefined),10%
2,CC[C@]12c3[nH]c4ccc(Cl)cc4c3CCN1C(=O)[C@@H](CC(=O)NCCN1CCOCC1)C[C@@H]2C(=O)N1CCN(C(=O)C2CC2)CC1,-0.39%
3,CC(C)Oc1ccc(CN2CCC2(C)C(=O)NCc2ccc(C(F)(F)F)cc2)cc1 (centres undefined),14.4%
4,Cc1cc(NC(=O)CSc2ncc(C(F)(F)F)cc2Cl)no1,5.97%
5,COc1ccc(Sc2ccc(NC(=O)c3cccc(Cl)c3)cc2C#N)cc1,14.8%
6,CC(C)CN(C(=O)COC(=O)c1ccc2ccccc2c1)c1c(N)n(Cc2ccccc2)c(=O)[nH]c1=O,86.1% (active)
7,CC(C)(C)c1ccc(C(=O)NCC(=O)OCN2C(=O)c3ccccc3C2=O)cc1,-11.7%
8,Cc1nc(C(F)(F)F)ccc1C(=O)N1CCC1(C)C(=O)NS(=O)(=O)c1ccccc1Cl (centres undefined),7.45%
9,O=C1NC[C@@H](c2ccccc2)OC(=O)[C@H](Cc2ccc(F)cc2)CC/C=C/C[C@H]1CC(=O)N(CCO)Cc1ccccc1,54.9% (active)
10,CCCNC(=O)C1(C)CCN(Cc2ccc(Cl)c(Cl)c2)C1 (centres undefined),1.28%
11,O=C1N=C2SCCN2/C1=C\c1c(Cl)cccc1Cl,2.52%
12,COc1ccc(-c2nn(-c3ccccc3)cc2/C=C2/SC(=S)N(CCCC(=O)O)C2=O)c(C)c1,60.7% (active)
13,COc1cc(C(C(=O)NC2CCCC2)N(Cc2ccccc2)C(=O)c2snc(C(N)=O)c2N)ccc1O (centres undefined),-1.6%
14,CCN(CC)CCNC(=O)Cn1cnc2sc(C)c(S(=O)(=O)N3CCOCC3)c2c1=O,-0.66%
15,O=C1CC(c2cccc(Br)c2)C2=C(CCCC2=O)N1 (centres undefined),-11.1%
16,CCNC(=S)Nc1ccc2c(c1)c(=O)n(C)n2Cc1ccc(Cl)cc1,-3.64%
17,Clc1ccc(-c2cc(-c3ccccn3)on2)c(Cl)c1,-90.8%
18,Nc1ncnc2c1ncn2[C@@H]1O[C@H](C(=O)N2CCCN(Cc3ccccc3F)CC2)[C@@H](O)[C@H]1O,3.41%
19,CC1=CC(C)(C)NC(=S)N1NC(=O)c1ccccc1Cl,-9.1%
20,CCc1ccc2nc(N(CCCN(C)C)C(=O)c3ccc4c(c3)OCCO4)sc2c1,76% (active)

row,SMILES,inhibition
1,NC(Cc1ccc(F)cc1)c1csc(Nc2nncc3ccccc23)n1 (centres undefined),103% (active)
2,Oc1cccc2cc(-c3ccncc3)cnc12,-97.7%
3,CCN(CC)CCN(C(=O)c1cc(Cl)sc1Cl)c1nc2cc3c(cc2s1)OCO3,-57.9%
4,O=C(CC[C@H]1O[C@@H](n2ccc(=O)[nH]c2=O)[C@H](O)[C@@H]1O)N[C@H](Cc1ccccc1)C(=O)NCCCN1CCCC1=O,-0.27%
5,O=C(CC(O)(C(F)(F)F)C(F)(F)F)Nc1ccc(Cl)c(Cl)c1,69.9% (active)
6,CC(C)c1ccccc1OCC(O)CN(CC(O)COc1cccc2ccccc12)C(C)C (centres undefined),110% (active)
7,CCOC(=O)Nc1ccc2c(c1)N(C(=O)CN1CCN3CCCC3C1)c1ccccc1CC2 (centres undefined),0.5%
8,CCNC(=O)C1(C)CCCN(Cc2noc(-c3ccccc3OC)n2)C1 (centres undefined),2.68%
9,CC(=O)Nc1cnc(-c2ccc(O)cc2C)cn1,-46.9%
10,COc1ccc2[nH]c3c(c2c1)CCN1C(=O)C(CC(=O)NCCCN(C)C)C[C@H](C(=O)N2CCOCC2)[C@@]31CCC1CCCC1 (some centres undefined),1.46%
11,CC(Oc1cc2oc(=O)c3c(c2cc1Cl)CCCC3)C(=O)NCc1ccncc1 (centres undefined),3.42%
12,Cc1sc2ncn(CC(=O)NCCCC(=O)N(C)Cc3ccccc3)c(=O)c2c1C,8.27%
13,CCOc1ccc(Nc2nc(Cl)nc(N3CCN(c4ccc(OC)cc4)CC3)n2)cc1,22.4%
14,CC(=O)Nc1cc(-c2ccccc2N(C)C)cn2c(-c3ccc(F)c(Cl)c3)cnc12,32%
15,CCOc1cc2[nH]c(=S)n(Cc3ccc(C(=O)NCCOC)cc3)c(=O)c2cc1OCC,9.27%
16,O=S(=O)(c1ccccc1)N1CCC(c2ccccc2)CC1,6.2%
17,COc1cccc(C(NC(C)=O)c2nc(-c3ccccc3OC)cs2)c1 (centres undefined),-8.65%
18,CC[C@]12c3[nH]c4ccc(OC)cc4c3CCN1C(=O)C(CC(=O)NCc1ccco1)C[C@@H]2C(=O)N1CCN(C(=O)C2CC2)CC1 (some centres undefined),-6.85%
19,Cc1ccc([C@@H]2CC(=O)[C@@H]3CN(S(=O)(=O)c4ccc(C)cc4)[C@H](c4ccccc4F)C[C@@H]3N2S(=O)(=O)c2ccc(Cl)cc2)cc1,13.7%
20,CC(=O)c1cccc(-c2cnc3c(NC=O)cc(-c4cccc(C(=O)N(C)C)c4)cn23)c1,33.8%

row,SMILES,inhibition
1,CN(C)C(=O)c1cccc(-c2cnc3sc(NCc4ccc5c(c4)OCO5)nn23)c1,50.3% (active)
2,COCCCNC(=S)N(CCN(C)C)Cc1cc2cc3c(cc2[nH]c1=O)OCCO3,2.51%
3,CC(=O)c1ccc(Nc2nc(C(N)c3ccccc3Cl)cs2)cc1 (centres undefined),-22.8%
4,Cn1cncc1C#Cc1c(-c2ccsc2)sc2ccccc12,44.3%
5,O=C(O)C(=Cc1ccc([N+](=O)[O-])cc1)CCc1ccccc1,-9.17%
6,O=C(/C=C/Sc1ncn[nH]1)c1ccc(Cl)cc1,100% (active)
7,CC(=O)Nc1ccc(-c2cn3cccnc3n2)cc1,-72.3%
8,COc1ccc2c3c1O[C@H]1C[C@@H](O)C=C[C@@]31CCN(C)C2,-14.7%
9,CCOC(=O)C1=C(CN2CCc3ccccc32)NC(=O)NC1c1ccc(Cl)cc1 (centres undefined),61.5% (active)
10,CCc1nc2ccc(C(=O)NC3CCN(Cc4ccccc4)CC3)cn2c1N(C)CCN1CCOCC1,-22.2%
11,O=C(Nc1ccccc1)C1CCN(C(=O)c2ccc(Br)cc2)CC1,-7.9%
12,CCc1nc2c(OCCOc3ccccc3)cccn2c1N(C)C(=O)c1ccc(OC)cc1,11.8%
13,O=C(NCc1ccc(F)cc1)c1cc(C2CCCCN2C(=O)C2CCCCC2)on1 (centres undefined),2.91%
14,CC(Oc1ccc(Br)cc1)C(=O)NC1CCCCCC1 (centres undefined),-67%
15,COc1ccc(CC(N)c2csc(NC(=O)Nc3ccc(C(C)C)cc3)n2)cc1 (centres undefined),100% (active)
16,COc1cccc(-c2sc3ccc(OC)cc3c2-c2ccc(OCCN3CCCCC3)cc2)c1,87.9% (active)
17,CC(C)NC(=O)C1(C)CCCCN1Cc1cccc(C(F)(F)F)c1 (centres undefined),-13.2%
18,O=C(Nc1cccc(Cc2ccccc2)c1)Nc1ccc2nc([C@@H]3O[C@H](CO)[C@@H](O)[C@H](O)[C@H]3O)[nH]c2c1,-16.1%
19,O=[N+]([O-])c1ccc(C=Nc2ccc(Cl)cc2Cl)s1,47.5%
